Reference: PubChem BioAssay (NCATS)
Inconclusive results are not listed. Activity calls are given as the source filed them. Unless noted, calls come from the whole dose curve; as a rule, active = well fitted curve in the direction sought with a large enough effect; inconclusive = small, poorly fitted or top-dose-only effect, or another doubt; inactive = no such curve, though single readings can be large; an effect the other way counts as inactive or inconclusive.

What was measured:
[1] = qHTS for Inhibitors of Plasmodium falciparum (DD2) proliferation (AID 504314);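 note: parasite DNA measured by SYBR Green fluorescence after red cell lysis; plate controls were DMSO vehicle for no effect and artemisinin wells for full effect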
Summary of the method: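 Erythrocytes infected with P. falciparum (0.3% parasitemia, 2.5% hematocrit final) were incubated with compounds for 72 h at 37C, 5% CO2. Parasite DNA was detected by SYBR Green I fluorescence after saponin/Triton lysis, normalized to artemisinin (0.29 uM) and DMSO controls.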

[2] = qHTS for Inhibitors of Plasmodium falciparum (GB4) proliferation (AID 504315);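 note: 0% = DMSO vehicle and -100% = 0.29 µM artemisinin control; nearly all actives have a fitted effect of over 50% in size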
Summary of the method: (§1)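 Erythrocytes infected with P. falciparum line (0.3% parasitemia, 2.5% hematocrit final) incubated with compounds 72 h at 37 °C, 5% CO2; SYBR Green lysis buffer added, fluorescence read next day. Normalized to 0.29 uM artemisinin and DMSO.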

[3] = qHTS for Inhibitors of Plasmodium falciparum (7G8) proliferation (AID 504316);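 note: series mostly up to about 6.7 µM; 0% = DMSO vehicle and -100% = 0.29 µM artemisinin full kill; nearly all actives have a fitted effect of over 65% in size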
Summary of the method: as §1

[4] = qHTS for Inhibitors of Plasmodium falciparum (HB3) proliferation (AID 504318);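 note: 0% = DMSO vehicle and -100% = artemisinin control; nearly all actives have a fitted effect of over 60% in size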
Summary of the method: as §1

[5] = qHTS for Inhibitors of Plasmodium falciparum (CP250) proliferation (AID 504320);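 note: plate controls were DMSO vehicle for no effect and 0.29 µM artemisinin control for full effect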
Summary of the method: as §1

[6] = target: Atrial natriuretic peptide receptor 1 (Homo sapiens) (UniProt P16066); test: Natriuretic polypeptide receptor (hNpr1) antagonism - Pilot CMLD screen (AID 1347052; calls by dose curve;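 note: HEK293 cells with hNpr1 stimulated by hNppA peptide at 0.1 nM; cGMP level read as GloSensor luciferase luminescence after agonist stimulation; series mostly up to about 9.2 µM; % is set by controls: 0 for no effect and ±100 for the full control effect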)
Sequence of Atrial natriuretic peptide receptor 1 (Homo sapiens) (P16066 whole entry, looked up): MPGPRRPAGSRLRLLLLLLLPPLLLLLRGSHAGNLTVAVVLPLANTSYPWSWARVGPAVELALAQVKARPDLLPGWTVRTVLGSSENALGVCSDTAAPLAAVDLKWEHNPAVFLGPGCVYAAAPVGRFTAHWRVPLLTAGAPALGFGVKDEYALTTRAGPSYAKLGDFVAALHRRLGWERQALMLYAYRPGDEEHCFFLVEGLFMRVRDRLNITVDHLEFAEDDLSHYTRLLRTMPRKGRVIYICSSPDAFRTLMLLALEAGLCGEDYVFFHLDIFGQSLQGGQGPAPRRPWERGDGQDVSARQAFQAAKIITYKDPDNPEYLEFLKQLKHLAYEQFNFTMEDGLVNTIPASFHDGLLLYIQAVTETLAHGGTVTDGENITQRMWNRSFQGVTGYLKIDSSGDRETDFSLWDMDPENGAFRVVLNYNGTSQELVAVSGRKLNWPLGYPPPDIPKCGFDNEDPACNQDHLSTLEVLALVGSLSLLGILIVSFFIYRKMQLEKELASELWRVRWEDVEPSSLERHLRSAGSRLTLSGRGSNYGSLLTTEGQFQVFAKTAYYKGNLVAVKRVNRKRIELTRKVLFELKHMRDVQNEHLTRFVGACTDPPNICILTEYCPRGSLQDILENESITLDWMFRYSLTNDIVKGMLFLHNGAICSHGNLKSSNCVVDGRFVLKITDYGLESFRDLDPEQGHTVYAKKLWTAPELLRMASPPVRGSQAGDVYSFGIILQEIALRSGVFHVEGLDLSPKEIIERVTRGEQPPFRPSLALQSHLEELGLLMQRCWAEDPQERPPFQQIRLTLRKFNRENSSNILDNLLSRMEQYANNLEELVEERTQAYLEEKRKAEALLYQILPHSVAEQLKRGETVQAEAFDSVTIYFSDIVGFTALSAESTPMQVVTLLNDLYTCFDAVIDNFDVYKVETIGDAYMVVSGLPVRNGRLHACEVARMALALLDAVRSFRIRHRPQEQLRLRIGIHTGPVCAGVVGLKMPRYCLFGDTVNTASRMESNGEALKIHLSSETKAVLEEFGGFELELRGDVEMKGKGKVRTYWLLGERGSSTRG

C#CCN1C(=O)[C@]2(OCCC=C[C@@H]2C)c2cc(OC)ccc21
inactive: Potency [1] | Potency [2] | Potency [3] | Potency [4] | Potency [5] | Potency [6]

CCCCC1=CC2=C(c3ccco3)C(=O)C(C)(OC(=O)c3ccc(OC)cc3)C(=O)C2=CN1C(CO)CO (stereo not drawn)
inactive: Potency [1] | Potency [2] | Potency [3] | Potency [4] | Potency [5] | Potency [6]

CCN(CCNC(=O)[C@H]1C=C(OC)C(=O)C[C@@H]2c3ccccc3C[C@]12C)C(C)=O
inactive: Potency [1] | Potency [2] | Potency [3] | Potency [4] | Potency [5] | Potency [6]

COc1ccc2c(c1)O[C@H](c1ccc3c(c1)OCO3)[C@@H](OC(=O)NCCOc1ccccc1)C2=O
inactive: Potency [1] | Potency [2] | Potency [3] | Potency [4] | Potency [5] | Potency [6]

CCOC(=O)C1=CN(CCC=C(C)C)C(=O)N(C(C)=O)C1c1ccccc1 (stereo not drawn)
inactive: Potency [1] | Potency [2] | Potency [3] | Potency [4] | Potency [5] | Potency [6]

COC(=O)N[C@@H](c1cccc(F)c1)[C@]1(C(=O)OC)CCCC1=O
inactive: Potency [1] | Potency [2] | Potency [3] | Potency [4] | Potency [5] | Potency [6]

C#CCCOC(=O)N1C2=NC(C(=O)OC)=C(C(=O)OC)[C@@H]3N(CC=C)c4ccccc4[C@]23C[C@H]1C(=O)OC
inactive: activity, negative = inhibition [1] 5.23% [at 1.12 µM] | Potency [2] | Potency [3] | Potency [4] | Potency [5] | Potency [6]

O=C1CCC=C1C(O)c1ccccc1 (stereo not drawn)
inactive: Potency [1] | Potency [2] | Potency [3] | Potency [4] | Potency [5] | Potency [6]

COc1ccc2c(c1)O[C@H](c1ccc3c(c1)OCO3)[C@@H](OC(=O)N[C@H]1CCCc3ccccc31)C2=O
inactive: Potency [1] | Potency [2] | Potency [3] | Potency [4] | Potency [5] | Potency [6]

COC(=O)C1=C(C)N(Cc2ccco2)C(=O)NC1c1ccco1 (stereo not drawn)
inactive: Potency [1] | Potency [2] | Potency [3] | Potency [4] | Potency [5] | Potency [6]

C[C@]12O[C@@H]1[C@@H](O)C(Br)=C(CO)[C@@H]2O
inactive: Potency [1] | Potency [2] | Potency [3] | Potency [4] | Potency [5] | Potency [6]

C=CCO[C@@H]1C=C[C@@H](c2ccccc2)O[C@@H]1COC
inactive: Potency [1] | Potency [2] | Potency [3] | Potency [4] | Potency [5] | Potency [6]

COC1=C[C@H](C(=O)NCc2ccc(Cl)cc2)C(C)C(c2ccccc2)CC1=O (stereo partly drawn)
inactive: Potency [1] | Potency [2] | Potency [3] | Potency [4] | Potency [5] | Potency [6]

COC(=O)N[C@@H](c1ccc2ccccc2c1)C(C(C)=O)C(=O)OC (stereo partly drawn)
inactive: Potency [1] | Potency [2] | Potency [3] | Potency [4] | Potency [5] | Potency [6]

Cc1cc(F)ccc1O[C@H]1C=C[C@@H](c2ccc3c(c2)OCO3)O[C@H]1CO
inactive: Potency [1] | Potency [2] | Potency [3] | Potency [4] | Potency [5] | Potency [6]

C=CCOC(=O)C(C(C)=O)[C@@H](NC(=O)OC)c1ccc(Cl)cc1 (stereo partly drawn)
inactive: Potency [1] | Potency [2] | Potency [3] | Potency [4] | Potency [5] | Potency [6]

CC(=O)C1=C(C)N(Cc2ccccc2)C(=O)NC1c1cccc(F)c1 (stereo not drawn)
inactive: Potency [1] | Potency [2] | Potency [3] | Potency [4] | Potency [5] | Potency [6]

COC(=O)CCCC1=CC2=CC(=O)C(C)(OC(=O)c3cccs3)C(=O)C2=CN1C1CCCC1 (stereo not drawn)
inactive: activity, negative = inhibition [1] -0.45% [at 1.12 µM] | Potency [2] | Potency [3] | Potency [4] | Potency [5] | Potency [6]
